PPARg SRC-3 ag – promotes SRC-3 coactivator recruitment by human PPARgamma. 200,000 compounds, 0.26% hits. biochemical PPARgamma/SRC-3 coactivator recruitment assay. AID 731. activation, % at 8 µM; in the data active means activation above about 23%
PPARg SRC-1 ag – PPARgamma-driven SRC-1 recruitment agonism | 200,000 compounds, 0.41% hits | AID 631 | P37231 | PPARgamma-SRC-1 coactivator recruitment biochemical assay | activation, % at 8 µM; in the data active means activation above about 19%
SRC3 TRFRET art – TR-FRET artefact, counter-screen to PPARgamma/SRC-3 agonist assay. TR-FRET ratio at 8 µM. 99,000 compounds, 0.39% hits. PPARgamma/SRC-3 format; hits give high values; in the data active means TR-FRET ratio above about 2000
PPARg SRC-2 ag – promotes SRC-2 coactivator recruitment by human PPARgamma; activation, % at 8 µM; PPARgamma LBD-SRC-2 recruitment, biochemical; AID 1032; P37231; 200,000 compounds, 0.34% hits
SRC1 TRFRET art – flags TR-FRET format artefacts in PPARgamma SRC-1 recruitment agonist screen | TR-FRET detection artefact counter-screen, emission ratio; hits give high values | TR-FRET ratio at 8 µM | AID 1051 | 99,000 compounds, 0.34% hits; in the data active means TR-FRET ratio above about 2300
SRC2 TRFRET art – flags TR-FRET format artefacts in PPARgamma SRC-2 recruitment agonist screen | TR-FRET artefact counter-screen; hits give high values | TR-FRET ratio at 8 µM | 200,000 compounds, 0.4% hits; in the data active means TR-FRET ratio above about 2000
PPARg SRC2 conf – confirmation of agonists of SRC-2 recruitment by human PPARgamma | shares compounds with PPARg SRC-3 ag | biochemical SRC-2 recruitment by PPARgamma | activation, % at 8 µM | 790 compounds, 52% hits
PPARg SRC1 ag – human PPARgamma SRC-1 recruitment agonism, confirmation | shares compounds with PPARg SRC-3 ag | PPARgamma–SRC-1 coactivator recruitment biochemical assay | activation, % at 8 µM | 790 compounds, 43% hits | AID 1300; in the data active means activation above about 20%
PPARg SRC3 ag – human PPARgamma SRC-3 recruitment agonism, confirmation. shares compounds with PPARg SRC-3 ag. AID 1301. biochemical PPARgamma-SRC-3 coactivator recruitment, agonist mode. activation, % at 8 µM. 790 compounds, 29% hits; in the data active means activation above about 24%
Hits are given with their value; - = inactive; . = no result shown. An excerpt weighted towards active compounds, which were near 0.84% of everything screened. Unless noted, no stated cut-off is given here; in the data, active means activation above about 22%; inactive means the rest.

SMILES	PPARg SRC-3 ag	PPARg SRC-1 ag	SRC3 TRFRET art	PPARg SRC-2 ag	SRC1 TRFRET art	SRC2 TRFRET art	PPARg SRC2 conf	PPARg SRC1 ag	PPARg SRC3 ag
CCCCCCN1C=CC(=C/C=C(\C#N)C(=O)OCC)C=C1	-	21	.	-	.	-	-	-	-
O=c1c2sccc2nc(SCc2cc(=O)n3cc(Br)ccc3n2)n1Cc1ccccn1	-	23	2195	23	2338	2046	-	-	-
S=c1[nH]ncn2c1cc1oc3ccccc3c12	28	31	2852	37	2955	2319	-	-	-
CC(C)OCCCNC(=O)c1ccc2c(c1)ncn2C1CCCC1	-	-	-	-	-	-	.	.	.
CCCC(=O)C1=C(O)C(C(=O)OC)C(C)(C)CC1=Nc1ccc(N)cc1 (centres undefined)	-	-	.	-	.	-	.	.	.
COCCNC(=O)CSc1cc(=O)n(C)c2cc(Cl)ccc12	39.9	62.1	2886	27.6	3701	2945	38.6	25.5	26.9
O=C(NCc1nc2ccccc2[nH]1)c1ccc(S(=O)(=O)N2CCOCC2)cc1	-	-	.	-	.	-	.	.	.
Cn1c(-c2sc3cc(C(F)(F)F)cnc3c2-c2cccs2)n[nH]c1=S	-	-	2332	30	2475	2200	46	41	29
Cc1occc1-c1nnc(-c2cc([N+](=O)[O-])cc([N+](=O)[O-])c2)o1	-	-	-	-	-	-	.	.	.
COc1ccc(NC(=S)NCc2cccn2C)cc1	-	-	-	-	-	-	.	.	.
S=c1[nH]nc(-c2ccc(Cl)cc2)n1-c1ccc2c(c1)OCCO2	-	-	-	-	-	-	.	.	.
CCOc1ccc(N/C=C/C(=O)c2ccc(C)cc2)c([N+](=O)[O-])c1	-	24	.	-	.	-	-	-	-
S=C(c1cn(CCOc2ccccc2)c2ccccc12)N1CCCC1	-	-	.	-	.	-	.	.	.
CCN(CC)c1ccc(NC(=O)c2cnn(CC)c2)cc1	27	-	.	22	.	-	-	-	-
CCn1c(=S)[nH]c2c(c1=O)C(C)(C)Cc1ccccc1-2	28.4	44.1	2752	32.9	3374	2673	35.5	22.9	24.5
Oc1ccc(N=Cc2cc(Br)c(N3CCOCC3)o2)cc1	-	-	-	-	-	-	.	.	.
CC(=O)c1ccc(N2CCN(C(C)C(=O)NC3CCCc4ccccc43)CC2)cc1 (centres undefined)	-	-	-	-	-	-	.	.	.
Cc1onc(-c2c(Cl)cccc2Cl)c1C(=O)N1C=CC(C(F)(F)F)=NCC1	-	-	.	-	.	-	.	.	.
Cc1ccc(C)c(-n2c3nc(=O)[nH]c(=O)c-3cc3cc([N+](=O)[O-])ccc32)c1	23	-	-	-	-	-	-	-	-
O=C(Nc1nc(-c2nc3ccccc3s2)cs1)c1ccc(S(=O)(=O)N2CCOCC2)cc1	-	-	.	-	.	-	.	.	.
Cc1occc1C(=O)N/N=C/c1c[nH]c2ccccc12	-	19.0	.	-	.	-	-	-	-
O=C(COC(=O)CNS(=O)(=O)c1cccc(Br)c1)NC(=O)Nc1ccc2c(c1)OCCO2	-	-	-	-	-	-	.	.	.
CCn1c(=O)cc(SCC(=O)Nc2cccc(C)n2)c2ccccc21	38	58	3307	37	3815	3523	48	32	34
N#Cc1ccccc1CSc1ccc(-c2nc3ccccc3[nH]2)cn1	26.1	22.2	.	33.5	.	-	34.8	22.8	-
CCOC(=O)Nc1c(C(=O)OC)[nH]c2cc(OC)ccc12	-	-	.	-	.	-	.	.	.
SMILES	PPARg SRC-3 ag	PPARg SRC-1 ag	SRC3 TRFRET art	PPARg SRC-2 ag	SRC1 TRFRET art	SRC2 TRFRET art	PPARg SRC2 conf	PPARg SRC1 ag	PPARg SRC3 ag
CC(=O)Nc1ccc(S(=O)(=O)NCc2ccc3c(c2)cc(C)n3C)cc1	-	-	.	-	.	-	.	.	.
Cc1ccc2nc(SCC(=O)N3c4ccccc4CC3C)c(C)cc2c1 (centres undefined)	-	-	.	-	.	-	.	.	.
CCc1cc2cc(C(=O)Nc3ccc(F)cc3)sc2s1	-	-	.	39	.	2237	25	-	-
Cc1ccc(S(=O)(=O)N2CCOCC2)cc1NC(=O)CSc1nnc2cc(C)c3ccccc3n12	-	-	-	-	-	-	.	.	.
COc1cc(/C=C/CN2CCN(CCC(C)C)C(CCO)C2)ccc1O (centres undefined)	-	-	-	-	-	-	.	.	.
COc1cc2cc3c(N)c(C(=O)NCc4ccco4)sc3nc2cc1OC	-	21	.	-	.	-	-	-	-
O=C(O)CSc1c2c(nc3cc(C(=O)N4CCCC4)ccc13)CCCC2	-	-	-	-	-	-	.	.	.
O=C(NC1CCCCC1)C(c1cccnc1)N(CCc1ccccc1)C(=O)Cc1cccs1 (centres undefined)	-	-	-	-	-	-	.	.	.
CN(CCCNC(=O)CSc1cc(=O)n(C)c2cc(Cl)ccc12)Cc1ccccc1	32.9	63.6	2993	-	3308	2902	39.3	26.8	26.7
Cc1ccc(-c2n[nH]c(=S)n2-c2ccccc2)cc1	-	-	.	-	.	-	.	.	.
Cc1c2cc(O)c(=O)cc-2oc2cc(O)c(O)cc12	27	-	.	-	.	-	-	-	-
Cc1onc(-c2ccccc2Cl)c1C(=O)Nc1ncn[nH]1	-	-	-	-	-	-	.	.	.
CCOC(=O)c1[nH]c2ccc(C)cc2c1N	-	-	-	-	-	-	.	.	.
O=C(O)c1cc(-c2cccnc2)nc2ccc(Br)cc12	-	24.9	2133	-	2326	-	-	-	-
COc1ccc(-c2oc3ncn4nc(Cc5ccccc5)nc4c3c2-c2ccc(OC)cc2)cc1	-	84	.	69	.	4122	-	-	-
O=C(C1=C(O)C(=O)N(CCN2CCOCC2)C1c1cccnc1)c1cc2ccccc2o1 (centres undefined)	-	-	.	-	.	-	.	.	.
COc1ccc(C2CC(c3ccc(Br)cc3)=NN2C(=S)Nc2ccccc2)cc1 (centres undefined)	-	28	2737	26	2916	2406	44	39	26
Clc1ccc(-c2nnc3sc(-c4ccc(Br)o4)nn23)c(Cl)c1	-	-	.	23	.	-	-	-	-
Cc1cc2nc(-c3ccc(SCc4ccccc4C#N)nc3)[nH]c2cc1C	46	36	.	59	.	2284	32	20	-
Cc1ccccc1C(=O)Nc1nnc(-c2ccco2)s1	-	24.2	-	-	2497	2099	42.4	36.5	26.4
S=C(c1ccc(-c2cccc(Cl)c2)o1)N1CCOCC1	-	-	-	-	-	-	.	.	.
COc1ccc(S(=O)(=O)N2CCC(O)(c3cccnc3)CC2)cc1OC	-	-	-	-	-	-	.	.	.
O=C(CNc1ccc2ccccc2c1)N/N=C/c1cc2ccccc2nc1Cl	-	-	-	-	-	-	.	.	.
COc1ccc(/C(N)=N/O)c(OC)c1	-	-	-	-	-	-	.	.	.
CCC1=NN2C(=N)/C(=C\c3cccn3-c3cccc(Cl)c3)C(=O)N=C2S1	28	-	-	-	-	-	-	-	-
O=c1c2cnn(-c3ccccc3)c2nc(-c2ccco2)n1-c1ccccc1	-	-	.	-	.	-	.	.	.
